Bioassay records as filed in PubChem.
Sampled rows, rich in hits. Any-hit rate of the full collection: about 19%.
TDP1 cell noCPT: qHTS for Inhibitors of human tyrosyl-DNA phosphodiesterase 1 (TDP1): qHTS in cells in absence of CPT | DT40 Tdp1-/- hTDP1 cells, no CPT, ATP luminescence, 48 h | Potency, µM (top dose mostly 46.2 µM), without a hit: top-dose activity change, negative = growth inhibition, most hits filed as inhibitors | 15% of 420,000 active | AID 686978, 2013; note: potency is the fitted concentration of half-maximal effect; % is set by controls: 0 for no effect and ±100 for the full control effect; nearly all actives have a fitted effect of over 55% in size
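Chicken DT40 Tdp1-/- cells complemented with human TDP1, screened without camptothecin (DMSO vehicle only), 400 cells/well. Compounds pin-transferred, cells incubated at 37 °C for at least 48 hr. Growth read as ATP-dependent luminescence (CellTiter-Glo, 30 min at RT).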
TGFb inhibitor: TGF-b pathway inhibition; HepG2 CAGA-GFP TGF-b/SMAD3 reporter, GFP fluorescence, 18 h; TGF-beta stimulated, 500 pg/mL final; Potency, µM (highest dose often 46.1 µM), inactives show at the highest dose activity, negative = inhibition, usual class: inhibitors; 1.2% of 410,000 active; AID 588855; note: potency is the fitted concentration of half-maximal effect; % is set by controls: 0 for no effect and ±100 for the full control effect; nearly all actives have a fitted effect of over 65% in size
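Inhibition of TGF-beta-driven CAGA-GFP reporter expression in HEPG2 cells is measured by cellular GFP fluorescence after 18 h stimulation with 500 pg/mL recombinant TGF-beta in 1% FBS medium at 37 degrees C.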
IL1B secr inh: inhibitors of inflammasome signaling (IL-1 beta secretion) | 4.7% of 360,000 active | THP-1 LPS/ATP IL-1B secretion, AlphaLISA, 16 h; hits give low values | activity change, % at 57.5 µM; in the data active = activity change below about -50%; inconclusive = mostly about -30% to -49%; note: % is set by controls: 0 for no effect and ±100 for the full control effect
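THP-1 cells pretreated 1 hr with compounds (up to 57.5 uM final), then stimulated with LPS (250 ng/mL final) plus ATP (1.25 mM final); secreted IL-1B measured by AlphaLISA after 16 hr, decreased signal indicating inhibition.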
DT40 TDP1 CPT: growth inhibition of DT40 Tdp1-/-;hTDP1 cells with camptothecin (screen for TDP1 inhibitors) | chicken DT40 Tdp1-/-;hTDP1 cells + 20 nM CPT, ATP luminescence, 48 h | Potency, µM (doses to about 46.2 µM), for inactives: at the top dose activity change, negative = growth inhibition, hits mostly inhibitors | 12% of 420,000 active | AID 686979; note: potency is the fitted concentration of half-maximal effect; % is set by controls: 0 for no effect and ±100 for the full control effect; nearly all actives have a fitted effect of over 55% in size
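Chicken DT40 Tdp1-/- cells complemented with human TDP1, 400 cells/well, exposed to compounds plus 20 nM camptothecin for at least 48 h at 37 C; viability read as ATP content by CellTiter-Glo luminescence.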
TDP1 inh: inhibitors of human tyrosyl-DNA phosphodiesterase TDP1 | Q9NUW8 | recombinant TDP1, AlphaScreen DNA substrate cleavage | Potency, µM (doses to about 130 µM), without a hit: at the top dose activity change, negative = inhibition, usual class: inhibitors | 0.28% of 350,000 active; note: potency is the fitted concentration of half-maximal effect; % is set by controls: 0 for no effect and ±100 for the full control effect; nearly all actives have a fitted effect of over 40% in size
Target sequence (Q9NUW8 whole entry, looked up): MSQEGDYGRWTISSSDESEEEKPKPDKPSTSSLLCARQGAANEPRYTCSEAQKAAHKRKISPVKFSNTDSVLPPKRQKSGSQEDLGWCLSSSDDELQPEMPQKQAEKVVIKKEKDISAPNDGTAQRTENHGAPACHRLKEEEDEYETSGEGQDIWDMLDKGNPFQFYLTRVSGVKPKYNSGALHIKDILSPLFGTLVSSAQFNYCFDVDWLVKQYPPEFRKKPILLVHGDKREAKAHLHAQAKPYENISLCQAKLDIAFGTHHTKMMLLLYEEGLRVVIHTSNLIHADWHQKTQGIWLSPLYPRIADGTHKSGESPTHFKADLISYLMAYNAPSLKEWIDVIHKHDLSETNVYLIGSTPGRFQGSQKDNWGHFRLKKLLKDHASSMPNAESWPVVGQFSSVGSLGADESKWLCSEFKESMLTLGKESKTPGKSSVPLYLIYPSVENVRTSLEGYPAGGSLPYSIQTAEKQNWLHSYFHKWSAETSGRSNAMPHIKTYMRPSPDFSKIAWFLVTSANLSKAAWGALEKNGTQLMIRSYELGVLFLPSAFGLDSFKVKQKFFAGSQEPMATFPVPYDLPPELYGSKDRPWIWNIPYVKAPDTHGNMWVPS
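Steps: enzyme plus compound, 15 min RT; add biotin/phosphotyrosine-FITC oligonucleotide (15 nM final), react 5 min; add donor/acceptor beads (10 ug/ml final), 10 min; read AlphaScreen. Tdp1 at 1 nM final.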
HepG2 tox: kills HepG2 cells in TGF-b inhibitor counter-screen; Potency, µM (titrated, usually from 46.1 µM), for inactives: at the top dose activity change, negative = cytotoxicity, most hits filed as cytotoxic; HepG2 CAGA-GFP viability, ATP luminescence, 18 h; AID 588856; 0.76% of 410,000 active; note: potency is the fitted concentration of half-maximal effect
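CellTiter-Glo luminescence gave cytotoxicity after 18 hours at 37 degrees C. The cells were HepG2 CAGA-GFP in 1% FBS DMEM, stimulated with 500 pg/mL TGF-beta after compound addition. %Activity was normalised to no-cell wells (complete cell-killing) and DMSO (no toxicity), and curves were fitted and classified.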
* hit, by the source's call; ? = inconclusive; · = no result shown; [ ] = another dose, or the depositor's remark. Unless noted, calls come from the whole dose curve; as a rule, active = well fitted curve in the direction sought with a large enough effect; inconclusive = small, poorly fitted or top-dose-only effect, or another doubt; inactive = no such curve, though single readings can be large; an effect the other way counts as inactive or inconclusive.

SMILES	TDP1 cell noCPT	TGFb inhibitor	IL1B secr inh	DT40 TDP1 CPT	TDP1 inh	HepG2 tox
COc1cccc(CNC(=O)NCc2noc3ccc(C)cc23)c1	?	17%	·	?	-3%	-1%
COc1ccc(/C=N/NC(=O)c2csc(-n3nc(C)cc3C(F)(F)F)n2)cc1	21µM*	27%	-16	?	5%	3%
COc1ccccc1C(=O)COC(=O)CN1C(=O)C2CC=CCC2C1=O (stereo not drawn)	-4%	1%	11	13%	1%	0%
CCC(=O)Nc1ccc(-c2nnc(SCc3ccccc3)n2C)cc1	-6%	-2%	·	-26%	·	-14%
Cc1ccc(C(C)C)c(OCC(O)CNC2CCCC2)c1 (stereo not drawn)	16µM*	-19%	-51*	23µM*	2%	-104%
CC(C)CC(NC(=O)OC(C)(C)C)c1cn([C@@H](CCCCNC(=O)OC(C)(C)C)C(=O)N2CCN(C(=O)OC(C)(C)C)CC2)nn1 (stereo partly drawn)	3.7µM*	-23%	-28	5.8µM*	8%	-18%
Cc1cccc(C)c1-n1nnnc1C(c1ccnc2ccccc12)N1CCOCC1 (stereo not drawn)	-25%	·	3	-5%	·	·
CCc1nnc(NC(=O)CSCc2cc(=O)c3ccc(C)cc3[nH]2)s1	-2%	-1%	·	-1%	5%	-16%
CCOc1ccc(NC(=O)CC2C(=O)N(c3ccc(F)cc3)C(=O)N2CCc2sccc2C)cc1 (stereo not drawn)	23µM*	?	·	-111%	1%	-19%
Cc1cccn2c(=O)c(C(=O)NCc3ccccc3Cl)c(O)nc12	23µM*	-1%	·	16µM*	4%	-13%
COc1ccccc1N1CCN(c2ccc(=O)n(CC(=O)Nc3cc(F)ccc3C)n2)CC1	23µM*	-4%	·	15µM*	0%	-6%
CCOC(=O)c1c(NC(=O)CSc2nnc(-c3ccco3)o2)sc(C)c1C	-20%	28%	47	-29%	0%	-3%
CC(c1ccco1)N(C(=O)c1cccs1)c1ccccn1 (stereo not drawn)	-14%	0%	-8	-10%	0%	1%
Cc1ccccc1-c1nc(S(=O)(=O)c2ccc(Br)cc2)c(NCc2cccnc2)o1	-25%	?	?	-7%	2%	-17%
Cc1nc2cc(-c3cccc(F)c3)nn2c(C)c1CCC(=O)NCCc1ccccc1	?	-13%	·	26µM*	3%	-2%
c1ccc(C2=Nn3c(Cn4nnc5ccccc54)nnc3SC2)cc1	-25%	-1%	-1	-1%	4%	-52%
CCCCN(C(=O)c1cc(-c2ccco2)nc2ccccc12)c1c(N)n(CCC)c(=O)[nH]c1=O	-12%	5%	-5	-6%	28µM*	-3%
CCOc1ccc(C(O)(c2ccccc2)C(CN2CCCC2)c2ccccc2)cc1 (stereo not drawn)	7.3µM*	0%	-61*	?	·	-10%
Cc1cn(C2OC(COC(=O)c3ccccc3)C(OC(=O)c3ccccc3)C2OC(=O)c2ccccc2)c(=O)[nH]c1=O (stereo not drawn)	?	-3%	-15	23µM*	5%	-14%
COCCCn1c(SCC(=O)N2CCOCC2)nnc1-c1ccco1	6%	12%	3	-2%	·	-9%
CSc1ccccc1C(=O)Nc1nc2ccccc2c(=O)[nH]1	-21%	-6%	-2	-30%	0%	-12%
Cc1ccnc(NC(=S)NC(=O)/C=C/c2ccco2)c1	9.2µM*	-10%	44	10µM*	2%	-3%
CC1CN(S(=O)(=O)c2cccc(C(=O)Nc3ccc4c(c3)CCC4)c2)CC(C)O1 (stereo not drawn)	1.2µM*	-23%	?	1.2µM*	-1%	11%
Cc1cc(C)nc(SCc2ccc(C(=O)NNC(=O)Nc3cccc(Cl)c3)cc2)n1	13µM*	?	-100*	21µM*	8%	-72%
CC(=O)/C(=C/Nc1ccc(Oc2ccccc2)cc1)c1ccccc1	18µM*	-2%	?	?	0%	-22%
SMILES	TDP1 cell noCPT	TGFb inhibitor	IL1B secr inh	DT40 TDP1 CPT	TDP1 inh	HepG2 tox
O=C1NC2(CCCCCC2)C(=O)N1Cc1ccccc1F	3%	0%	4	-4%	·	3%
Cc1ccccc1N=C/C=C1/C=C(c2ccccc2)OC(C)(C)O1	?	-13%	-11	?	-1%[56.1 µM]	-1%
CCC(C(=O)NCc1ccccc1)n1ncn2c(cc3occc32)c1=O (stereo not drawn)	-12%	?	·	-1%	-3%	12%
Cc1cc(C)cc(NC(=O)C2CCN(S(=O)(=O)c3c(C)noc3/C=C/c3ccco3)CC2)c1	15µM*	-21%	·	23µM*	0%	-10%
N#Cc1c(-c2ccc(Cl)cc2)c(-c2ccc(Cl)cc2)nn(CCOC(=O)CCC(=O)O)c1=O	?	?	13	10µM*	·	-3%
O=C1c2ccccc2C(=O)C1c1nccc2ccccc12	12µM*	-7%	22	10µM*	2%	-8%
COc1ccc(C2/C=C\CN(C(=O)C3CCCC3)CC(=O)N2Cc2ccc(F)cc2)cc1 (stereo not drawn)	?	-22%	20	21µM*	6%	-32%
O=C1Nc2ccccc2Oc2cc(Oc3ccccc3)ccc21	?	?	·	?	·	-35%
CC(=O)Nc1ccc(NC(=O)CSCc2ccccc2Cl)cc1	-25%	0%	-2	3%	·	-53%
Cc1cnc(NC(=O)C2CC(=O)N(c3ccc4c(c3)OCCO4)C2)s1 (stereo not drawn)	-9%	?	-57*	-3%	-3%	-21%
COc1ccc2nc(N(Cc3cccnc3)C(=O)C3CCCCC3)sc2c1	-30%	1%	·	?	3%	-12%
COc1ccc(S(=O)(=O)N2CCN(c3ccccc3OC)CC2)cc1	?	-5%	-15	?	12%	-5%
Cc1cnn(CCC(=O)NNC(=S)NCC(C)C)c1	26µM*	0%	-8	?	-1%	-6%
